# According to PubChem BioAssay AID1159580 (chemical genetic matrix, 2015):
# The whole screen tested about 5,500 compounds, of which about 2,000 (36%) were called active. About 18% were inconclusive and are not listed. The list shows a part of the results. A number with no mark means an inactive call. No stated cut-off is given here; in the data, active means normalized growth mostly below about 0.91 (no sharp cut-off); inconclusive means no clear call, values can overlap the other calls; inactive means mostly above about 0.92.
# Assay: chemical genetic growth profiling, strain panel (AID 1159580);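 further: tested at 20 µM; growth read once vehicle control cultures reached saturation at 30 °C; 1 = growth at the plate median or of vehicle wells; lower values mean less growth of the strain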
# Details: S. cerevisiae deletion strains, growth OD
# [1] = locus YDL101C, strain DUN1, hits give low values
# [2] = locus YHR030C, strain SLT2, hits give low values
structure (smiles),measurement,setting,value
CCCc1cc(=O)c2ccc(O)cc2o1,normalized growth,"locus YAL013W, strain DEP1, hits give low values",0.975
same,normalized growth,"locus YBR229C, strain ROT2, hits give low values",1
same,normalized growth,"locus YCL061C, strain MRC1, hits give low values",0.976
same,normalized growth,[1],0.947
same,normalized growth,"locus YDL134C, strain PPH21, hits give low values",0.996
same,normalized growth,"locus YDR150W, strain NUM1, hits give low values",0.967
same,normalized growth,"locus YEL061C, strain CIN8, hits give low values",1
same,normalized growth,"locus YGR078C, strain PAC10, hits give low values",0.969
same,normalized growth,[2],0.919
same,normalized growth,"locus YHR087W, strain rtc3, hits give low values",1.03
same,normalized growth,"locus YJR043C, strain POL32, hits give low values",1
same,normalized growth,"locus YJR075W, strain HOC1, hits give low values",1.01
same,normalized growth,"locus YLR039C, strain RIC1, hits give low values",0.957
same,normalized growth,"locus YLR058C, strain SHM2 (second series), hits give low values",0.986
same,normalized growth,"locus YLR085C, strain ARP6, hits give low values",0.964
same,normalized growth,"locus YLR262C, strain YPT6, hits give low values",1.01
same,normalized growth,"locus YML094W, strain GIM5, hits give low values",1.02
same,normalized growth,"locus YMR219W, strain ESC1, hits give low values",0.998
same,normalized growth,"locus YMR263W, strain SAP30, hits give low values",0.995
same,normalized growth,"locus YNL128W, strain TEP1, hits give low values",0.97
same,normalized growth,"locus YNL153C, strain GIM3, hits give low values",0.993
same,normalized growth,"locus YNL298W, strain CLA4 (second series), hits give low values",0.971
same,normalized growth,"locus YNL322C, strain KRE1, hits give low values",0.966
same,normalized growth,"locus YNR030W, strain Alg12, hits give low values",0.985
same,normalized growth,"locus YOL006C, strain TOP1, hits give low values",0.933
same,normalized growth,"locus YPL055C, strain LGE1, hits give low values",1.05
same,normalized growth,"locus YPL241C, strain CIN2, hits give low values",0.988
same,normalized growth,"locus YPR135W, strain CTF4, hits give low values",0.943
Cc1c(Cc2ccc(F)cc2)c(=O)oc2cc(O)ccc12,normalized growth,"locus YAR019C, strain CDC15, hits give low values",0.973
same,normalized growth,"locus YBL105C, strain PKC1, hits give low values",0.986
same,normalized growth,"locus YBR135W, strain CKS1, hits give low values",0.98
same,normalized growth,"locus YBR136W, strain MEC1, hits give low values",0.963
same,normalized growth,"locus YBR160W, strain CDC28, hits give low values",0.981
same,normalized growth,"locus YDL017W, strain CDC7, hits give low values",0.983
same,normalized growth,"locus YDL028C, strain MPS1, hits give low values",0.976
same,normalized growth,[1],0.979
same,normalized growth,"locus YDL108W, strain KIN28, hits give low values",0.978
same,normalized growth,"locus YDL132W, strain cdc53, hits give low values",0.978
same,normalized growth,"locus YDL214C, strain PRR2, hits give low values",0.967
same,normalized growth,"locus YDR052C, strain DBF4, hits give low values",0.987
same,normalized growth,"locus YDR054C, strain cdc34, hits give low values",0.975
same,normalized growth,"locus YDR226W, strain ADK1, hits give low values",0.987
same,normalized growth,"locus YDR477W, strain SNF1, hits give low values",0.971
same,normalized growth,"locus YER123W, strain YCK3, hits give low values",0.99
same,normalized growth,"locus YER133W, strain GLC7, hits give low values",0.977
same,normalized growth,"locus YFL009W, strain cdc4, hits give low values",0.973
same,normalized growth,"locus YFL029C, strain CAK1, hits give low values",0.97
same,normalized growth,"locus YFR003C, strain YPI1, hits give low values",0.985
same,normalized growth,"locus YFR019W, strain FAB1, hits give low values",0.988
same,normalized growth,"locus YFR028C, strain CDC14, hits give low values",0.972
same,normalized growth,"locus YGR040W, strain KSS1, hits give low values",0.954
same,normalized growth,"locus YGR052W, strain FMP48, hits give low values",1.02
same,normalized growth,"locus YGR092W, strain DBF2, hits give low values",0.944
same,normalized growth,[2],0.83 (active)
same,normalized growth,"locus YHR079C, strain IRE1, hits give low values",0.91
same,normalized growth,"locus YHR082C, strain KSP1, hits give low values",0.968
same,normalized growth,"locus YHR205W, strain SCH9, hits give low values",0.958
same,normalized growth,"locus YIL147C, strain SLN1, hits give low values",0.983
same,normalized growth,"locus YJL095W, strain BCK1, hits give low values",0.923
same,normalized growth,"locus YJL128C, strain PBS2, hits give low values",0.956
same,normalized growth,"locus YJL157C, strain FAR1, hits give low values",0.966
same,normalized growth,"locus YJR016C, strain ILV3, hits give low values",0.982
same,normalized growth,"locus YJR066W, strain TOR1 (second series), hits give low values",0.976
same,normalized growth,"locus YJR066W, strain TOR1, hits give low values",0.957
same,normalized growth,"locus YKL048C, strain ELM1, hits give low values",0.969
same,normalized growth,"locus YKL067W, strain YNK1, hits give low values",0.979
same,normalized growth,"locus YKL101W, strain HSL1, hits give low values",0.967
same,normalized growth,"locus YKL193C, strain SDS22, hits give low values",0.976
same,normalized growth,"locus YKL203C, strain TOR2, hits give low values",1.01
same,normalized growth,"locus YLR113W, strain HOG1, hits give low values",0.903
same,normalized growth,"locus YLR133W, strain CKI1, hits give low values",0.968
same,normalized growth,"locus YLR403W, strain SFP1, hits give low values",0.969
same,normalized growth,"locus YML070W, strain DAK1, hits give low values",0.999
same,normalized growth,"locus YMR001C, strain CDC5, hits give low values",0.978
same,normalized growth,"locus YMR205C, strain PFK2 (second series), hits give low values",0.974
same,normalized growth,"locus YMR277W, strain FCP1, hits give low values",0.974
same,normalized growth,"locus YNL006W, strain LST8, hits give low values",0.975
same,normalized growth,"locus YNL020C, strain ARK1, hits give low values",0.96
same,normalized growth,"locus YNL161W, strain CBK1, hits give low values",0.974
same,normalized growth,"locus YNL183C, strain NPR1, hits give low values",0.939
same,normalized growth,"locus YNL207W, strain RIO2, hits give low values",0.97
same,normalized growth,"locus YNL222W, strain SSU72, hits give low values",0.976
same,normalized growth,"locus YNL307C, strain MCK1 (second series), hits give low values",0.984
same,normalized growth,"locus YOL078W, strain AVO1, hits give low values",0.973
same,normalized growth,"locus YOL136C, strain PFK27, hits give low values",0.964
same,normalized growth,"locus YOR061W, strain CKA2, hits give low values",0.957
same,normalized growth,"locus YOR119C, strain RIO1, hits give low values",0.977
same,normalized growth,"locus YOR231W, strain MKK1, hits give low values",0.926
same,normalized growth,"locus YOR329C, strain SCD5, hits give low values",0.979
same,normalized growth,"locus YPL031C, strain PHO85, hits give low values",0.947
same,normalized growth,"locus YPL153C, strain RAD53, hits give low values",0.962
same,normalized growth,"locus YPL204W, strain HRR25, hits give low values",0.98
same,normalized growth,"locus YPL209C, strain IPL1, hits give low values",0.982
same,normalized growth,"locus YPL256C, strain CLN2, hits give low values",0.899
same,normalized growth,"locus YPR025C, strain CCL1, hits give low values",0.977
same,normalized growth,"locus YPR106W, strain ISR1, hits give low values",0.984
same,normalized growth,"locus YPR111W, strain DBF20, hits give low values",0.971
same,normalized growth,"strain NNK1, hits give low values",0.984
same,normalized growth,"strain TSCII, hits give low values",0.978
